Six molecules from PubChem BioAssay can be followed below.

Calls of active or inactive are those of the source.

Assay [1] has as its target Albumin (Bos taurus) (UniProt P02769). As to the kind of experiment: bovine serum albumin binders on microarray, profiling panel, artefact control for SMM control protein annotation, biochemical, small-molecule microarray, Alexa647 label, 635/667 nm fluorescence (AID 1118).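 Also: score merges 667 nm emission intensity and signal-to-noise per printed compound spot.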 As to conditions: BSA-A647 binding, fluorescence 635 nm, higher = more signal.
Assay [2] can be described thus: small-molecule microarray binders of probe aXIP, primary screen, biochemical, NeuroSMM set, 635/667 nm fluorescence (AID 1119).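 Also: probe is the protein aXip251-270 applied at 1 µg/mL to compound-printed slides; binding of probe to printed compounds measured as 667 nm fluorescence plus signal to noise.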 As to conditions: higher = more signal, called active from +8 up or from −8 down.
A short description of assay [3]: small-molecule binders of probe aNOTCH3, primary screen, biochemical, small-molecule microarray, 635/667 nm fluorescence (AID 1120).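 Also: probe is a biotin-tagged antibody raised against NOTCH3 rather than NOTCH3 protein; score merges spot fluorescence near 667 nm with spot signal to noise.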 As to conditions: higher = more signal.
The nature of assay [4]: small-molecule binders of probe aNOTCH2, primary screen, biochemical, small-molecule microarray, 635/667 nm fluorescence (AID 1121).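 Also: score merges feature fluorescence read at 667 nm with its signal to noise.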 As to conditions: higher = more signal.
Assay [5] concerns the target Carbonic anhydrase 2 (Homo sapiens) (UniProt P00918). As to the kind of experiment: CAII small-molecule binders, profiling panel, biochemical, small-molecule microarray, Alexa647-labelled CAII (AID 1122). As to conditions: CAII-A647 binding fluorescence, higher = more signal.
Assay [6] can be described thus: COS7 lysate on small-molecule microarray, probe aHis, 635 nm (AID 1123).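 Also: z-score combines 667nm fluorescence intensity with signal-to-noise per printed compound spot.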 As to conditions: COS7 cell lysate, fluorescence, higher = more signal.
Assay [7] can be described thus: compound binding in COS7 lysate, probe aLAP1, primary screen, cell lysate, small-molecule microarray (AID 1124).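 Also: lysate comes from COS7 cells expressing LAP1 and is applied at 0.3 µg/mL; score merges spot fluorescence near 667 nm with signal-to-noise over triplicate slides.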 As to conditions: probe aLAP1, fluorescence, higher = more signal.
Assay [8] deals with Sam68 (KHDRBS1). The assay is described as follows: Sam68 small-molecule binders, primary screen, biochemical, small-molecule microarray, 635 nm fluorescence (AID 1125).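 Also: score merges 667 nm channel intensity with signal to noise over triplicate slides.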 As to conditions: small-molecule microarray binding, higher = more signal.
Assay [9] deals with Chordin-like protein 2 (CHRDL2). As to the kind of experiment: CHRDL2 small-molecule binders, primary screen, biochemical, small-molecule microarray, 635 nm fluorescence (AID 1126).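 Also: printed compound slides probed with Chrdl2 protein at 4 µg/mL for 1 h at 4 C; score merges 667 nm emission intensity with signal to noise over three replicate slides.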 As to conditions: small-molecule microarray binding, fluorescence 635 nm; higher = more signal.
Assay [10] deals with Concanavalin-A (Canavalia ensiformis) (UniProt P02866). The assay is described as follows: ConA small-molecule binders, primary screen, artefact control for SMM control protein annotation, biochemical, small-molecule microarray, Alexa647 label, 635 nm (AID 1127).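 Also: z combines 667 nm emission intensity with signal-to-noise across three replicate slides.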 As to conditions: ConA-A647 binding fluorescence, higher = more signal.
Sequence of Concanavalin-A (Canavalia ensiformis) (P02866 whole entry, looked up): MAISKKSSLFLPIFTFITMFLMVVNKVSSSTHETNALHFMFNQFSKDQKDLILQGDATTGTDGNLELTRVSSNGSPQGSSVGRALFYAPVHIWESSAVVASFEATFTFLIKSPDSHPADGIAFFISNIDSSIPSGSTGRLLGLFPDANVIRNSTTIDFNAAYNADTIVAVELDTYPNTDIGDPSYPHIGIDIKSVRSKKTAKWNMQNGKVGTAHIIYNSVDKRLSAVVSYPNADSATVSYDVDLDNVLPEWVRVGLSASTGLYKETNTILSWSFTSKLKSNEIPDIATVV
The nature of assay [11]: anti-His antibody binders, primary screen, artefact control for SMM control protein annotation, biochemical, small-molecule microarray, 635 nm fluorescence (AID 1128).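 Also: score merges feature fluorescence with signal-to-noise for each printed compound spot.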 As to conditions: anti-His Alexa647 antibody binding, higher = more signal.
Assay [12] has as its system Human papillomavirus type 1a E7 protein (residues 1-88). As to the kind of experiment: HPV1a E7 small-molecule binders, primary screen, biochemical, small-molecule microarray, residues 1-88, 635 nm (AID 1129). As to conditions: small-molecule microarray binding, fluorescence 635 nm; higher = more signal.
Assay [13] deals with Focal adhesion kinase 1 (Homo sapiens) (UniProt Q05397). As to the kind of experiment: small-molecule microarray binders of FAK, primary screen, biochemical, 635/667 nm fluorescence, BSA, DTT (AID 1130).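 Also: composite of spot emission at 667 nm and signal to noise over triplicate slides.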 As to conditions: PTK2 binding, 635 nm fluorescence, higher = more signal.
Sequence of Focal adhesion kinase 1 (Homo sapiens) (Q05397 whole entry, looked up): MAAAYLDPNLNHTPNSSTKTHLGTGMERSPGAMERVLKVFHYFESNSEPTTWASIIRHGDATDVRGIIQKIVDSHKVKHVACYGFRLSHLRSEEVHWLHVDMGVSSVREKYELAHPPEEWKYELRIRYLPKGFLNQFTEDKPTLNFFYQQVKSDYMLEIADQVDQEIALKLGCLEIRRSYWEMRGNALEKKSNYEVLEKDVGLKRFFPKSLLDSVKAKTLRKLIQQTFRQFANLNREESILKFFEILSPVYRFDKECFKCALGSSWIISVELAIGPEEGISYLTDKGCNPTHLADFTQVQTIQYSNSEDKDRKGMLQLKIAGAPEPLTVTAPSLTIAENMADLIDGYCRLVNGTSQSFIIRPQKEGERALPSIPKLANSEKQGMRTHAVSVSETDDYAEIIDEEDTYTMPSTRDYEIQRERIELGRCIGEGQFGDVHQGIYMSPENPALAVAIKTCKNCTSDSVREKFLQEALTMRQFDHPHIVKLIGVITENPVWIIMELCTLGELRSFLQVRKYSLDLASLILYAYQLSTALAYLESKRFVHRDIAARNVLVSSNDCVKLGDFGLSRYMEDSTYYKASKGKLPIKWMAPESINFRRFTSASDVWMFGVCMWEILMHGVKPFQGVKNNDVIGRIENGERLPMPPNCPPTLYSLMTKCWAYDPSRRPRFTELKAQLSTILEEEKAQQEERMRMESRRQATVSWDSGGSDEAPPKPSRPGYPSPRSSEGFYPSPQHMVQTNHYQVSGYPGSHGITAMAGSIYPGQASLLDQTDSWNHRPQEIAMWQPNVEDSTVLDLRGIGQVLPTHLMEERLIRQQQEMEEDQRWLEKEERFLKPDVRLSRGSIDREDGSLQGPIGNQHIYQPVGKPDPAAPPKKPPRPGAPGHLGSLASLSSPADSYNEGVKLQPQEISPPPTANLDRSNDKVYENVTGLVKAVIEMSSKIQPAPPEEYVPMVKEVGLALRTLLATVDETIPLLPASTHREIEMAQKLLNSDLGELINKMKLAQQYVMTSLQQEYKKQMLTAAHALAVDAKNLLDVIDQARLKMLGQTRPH
The subject of assay [14] is Fibrinogen (Alexa647-labelled). The assay is described as follows: fibrinogen binders on compound microarrays, profiling panel, artefact control for SMM control-protein annotation, biochemical, small-molecule microarray, 635/667 nm fluorescence (AID 1131).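 Also: z-score merges 667 nm fluorescence with per-spot signal-to-noise over triplicate slides.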 As to conditions: fibrinogen-A647 binding fluorescence, higher = more signal.
The target in assay [15] is Follistatin (Homo sapiens) (UniProt P19883). As to the kind of experiment: follistatin binders on small-molecule microarrays, primary screen, biochemical, small-molecule microarray, 635/667 nm fluorescence (AID 1132). As to conditions: FST binding, 635 nm fluorescence, higher = more signal.
Sequence of Follistatin (Homo sapiens) (P19883 whole entry, looked up): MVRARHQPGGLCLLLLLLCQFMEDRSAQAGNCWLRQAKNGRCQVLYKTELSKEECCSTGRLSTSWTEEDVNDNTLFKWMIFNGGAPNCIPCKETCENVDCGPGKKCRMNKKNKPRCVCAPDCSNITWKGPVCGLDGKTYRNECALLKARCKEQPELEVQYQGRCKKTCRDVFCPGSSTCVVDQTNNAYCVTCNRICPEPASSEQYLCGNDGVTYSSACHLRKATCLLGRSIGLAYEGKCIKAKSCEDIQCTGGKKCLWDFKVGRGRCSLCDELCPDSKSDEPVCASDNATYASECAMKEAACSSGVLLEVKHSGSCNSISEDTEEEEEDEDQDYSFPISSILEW
In assay [16] the target is Fibroblast growth factor 2 (Homo sapiens) (UniProt P09038). As to the kind of experiment: FGF2 binders on small-molecule microarrays, primary screen, biochemical, small-molecule microarray, 635/667 nm fluorescence (AID 1133). As to conditions: small-molecule microarray binding, FGF2, fluorescence 635/667; higher = more signal.
Sequence of Fibroblast growth factor 2 (Homo sapiens) (P09038 whole entry, looked up): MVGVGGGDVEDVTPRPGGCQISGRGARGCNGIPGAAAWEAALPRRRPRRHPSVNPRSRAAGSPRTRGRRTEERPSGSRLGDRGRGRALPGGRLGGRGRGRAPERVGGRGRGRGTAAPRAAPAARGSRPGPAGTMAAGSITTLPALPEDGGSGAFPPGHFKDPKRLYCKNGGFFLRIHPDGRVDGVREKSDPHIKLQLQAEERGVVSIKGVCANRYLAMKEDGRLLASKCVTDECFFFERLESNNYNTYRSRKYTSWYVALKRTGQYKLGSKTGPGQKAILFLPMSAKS
Assay [17] can be described thus: mitochondrial membrane potential change in A549 cells, profiling panel, cell-based, JC-1 fluorescence, basal, 24 h, 100 nL (AID 1138).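 Also: A549 lung adenocarcinoma cells under basal conditions with no added stimulus; test concentration not given here.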 As to conditions: higher = more signal.
For assay [18], the system named is Lefty1. As to the kind of experiment: Lefty1 binders on small-molecule microarrays, primary screen, biochemical, small-molecule microarray, 635/667 nm fluorescence (AID 1139). As to conditions: small-molecule microarray binding, fluorescence 635/667; higher = more signal.
In assay [19] the test system is wheat germ agglutinin (Triticum aestivum), Alexa647-labelled. As to the kind of experiment: wheat germ agglutinin binders on compound microarrays, profiling panel, artefact control for SMM control-protein annotation, biochemical, small-molecule microarray, 635/667 nm fluorescence (AID 1140).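 Also: score merges 667 nm feature emission with signal to noise over triplicate slides.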 As to conditions: WGA-A647 binding, 635 nm fluorescence, higher = more signal.

The target of assay [20] is Luciferin 4-monooxygenase (Photinus pyralis) (UniProt P08659). As to the kind of experiment: firefly luciferase enzyme inhibitors, primary screen, biochemical, luminescence, purified enzyme, 2006 set (AID 1141).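 Also: cell-free assay with purified firefly luciferase at 100 ng per well in PBS; test concentration not given here.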 As to conditions: SteadyGlo luminescence, 30 min, higher = more signal, called active from +8 up or from −8 down.
Sequence of Luciferin 4-monooxygenase (Photinus pyralis) (P08659 whole entry, looked up): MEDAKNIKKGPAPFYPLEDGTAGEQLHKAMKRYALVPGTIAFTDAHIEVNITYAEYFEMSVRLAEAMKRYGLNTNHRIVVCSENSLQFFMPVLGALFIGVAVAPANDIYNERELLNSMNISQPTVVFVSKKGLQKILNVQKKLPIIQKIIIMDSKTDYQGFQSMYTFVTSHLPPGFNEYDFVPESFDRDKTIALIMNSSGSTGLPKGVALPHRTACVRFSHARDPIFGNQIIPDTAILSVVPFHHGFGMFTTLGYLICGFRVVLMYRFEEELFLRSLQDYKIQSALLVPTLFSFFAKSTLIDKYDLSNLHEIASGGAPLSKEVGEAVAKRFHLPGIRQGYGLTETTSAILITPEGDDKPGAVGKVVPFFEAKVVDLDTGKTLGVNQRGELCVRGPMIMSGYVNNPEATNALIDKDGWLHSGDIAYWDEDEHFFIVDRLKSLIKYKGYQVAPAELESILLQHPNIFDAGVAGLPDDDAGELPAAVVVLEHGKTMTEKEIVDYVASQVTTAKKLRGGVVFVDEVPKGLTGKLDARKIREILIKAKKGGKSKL

Sequence of Albumin (Bos taurus) (P02769 whole entry, looked up): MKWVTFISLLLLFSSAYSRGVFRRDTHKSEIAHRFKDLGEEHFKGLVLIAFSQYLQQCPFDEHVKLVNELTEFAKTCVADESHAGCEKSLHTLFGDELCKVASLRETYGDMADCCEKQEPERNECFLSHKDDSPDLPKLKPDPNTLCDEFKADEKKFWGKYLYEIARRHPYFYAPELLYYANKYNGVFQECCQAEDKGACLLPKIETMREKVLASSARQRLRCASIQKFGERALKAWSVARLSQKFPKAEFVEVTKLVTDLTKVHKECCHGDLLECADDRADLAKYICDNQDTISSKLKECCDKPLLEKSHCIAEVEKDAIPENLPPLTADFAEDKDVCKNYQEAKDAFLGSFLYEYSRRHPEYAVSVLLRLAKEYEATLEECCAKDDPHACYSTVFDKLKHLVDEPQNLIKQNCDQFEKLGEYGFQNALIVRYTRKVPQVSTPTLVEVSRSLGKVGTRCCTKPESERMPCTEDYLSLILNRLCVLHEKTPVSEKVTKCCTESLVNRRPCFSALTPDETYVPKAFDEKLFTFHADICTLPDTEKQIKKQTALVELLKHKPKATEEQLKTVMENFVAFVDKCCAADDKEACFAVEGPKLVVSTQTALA

With `C[N+](C)(C)CCCC[C@@H]1NC(=O)[C@H]2C[C@@H](C(=O)NCCCCCCNC(=O)CS)[C@@H](c3cccc(OCCO)c3)N2C1=O`, the composite z-score was 0.492 in [1]; -0.246 in [3]; -0.146 in [4]; 0.881 in assay [5]; 1.8 in [6]; 0.864 in assay [7]. The composite z-score in [8] was -0.365; in assay [9], -1.44; in assay [10], -0.338; in [11], 1.03; in [12] it was -0.945; in assay [13] it was 0.434. In addition, the composite z-score was -1.56 in assay [14]; 0.897 in assay [15]; 0.885 in assay [16]; -1.36 in [18]; 0.396 in assay [19]. For the same molecule, the composite Z-score in assay [2] is 3.4 (inactive). For the same molecule, the z-score is -0.32 in assay [17] and -0.252 (inactive) in assay [20].
Regarding `C=C[C@H](C)[C@@H](OC(=O)Nc1ccc(OC)cc1)c1ccc(O)c2ccccc12`, the composite z-score in [1] was -0.964; in [3], -0.118; in [4], -0.167; in assay [5], 0.742; in assay [6], 0.832; in assay [7], 0.152. The composite z-score was 0.357 in assay [8]; 0.257 in assay [9]; -0.365 in [10]; 0.965 in assay [11]; 0.0812 in [12]; -0.603 in assay [13]. In addition, the composite z-score in [14] is -0.95; in [15] it was 0.999; in assay [16] it was 0.0495; in assay [18], 1.04; in [19], -0.235. Moreover, the composite Z-score in assay [2] is -0.734 (inactive). Moreover, the values for the z-score in [17] and in [20] were -1.64 and -5.17 (inactive), respectively.
For the molecule `COc1cccc(-c2cccc(=O)o2)c1`, the composite z-score in assay [1] was -0.172; in assay [3] it was 0.366; in [4], 0.38; in [5] it was 0.111; in assay [6], 0.175; in [7], -0.0345. Further, the composite z-score was -0.579 in assay [8]; 0.683 in assay [9]; -0.664 in assay [10]; 0.0707 in assay [11]; -0.0477 in assay [12]; -0.0753 in assay [13]. Further, the composite z-score in [14] was -0.51; in assay [15], 0.302; in assay [16], 0.0278; in assay [18] it was -0.198; in assay [19], 0.143. The composite Z-score in assay [2] is 2.41 (inactive). Besides, the z-score in [17] was -0.376; in assay [20], -0.0346 (inactive).
Regarding `CC1(C)[C@@H]2CC(C(O)C3C=CC4C(=O)N(Cc5ccccc5)C(=O)C4N3n3cnnc3)=C[C@H]1C2` (stereo not given in full), the composite z-score in assay [1] is 0.925; in [3] it was -0.0079; in assay [4] it was -0.0866; in assay [5], 0.651; in assay [6] it was 1.39; in assay [7] it was 0.641. For the same molecule, the composite z-score was 1.34 in assay [8]; 0.371 in assay [9]; 0.39 in assay [10]; 0.356 in assay [11]; 1.19 in assay [12]; 0.218 in assay [13]. Also, the composite z-score in [14] was determined as 0.744; in assay [15], 0.86; in [16], 0.321; in assay [18], 0.625; in assay [19] it was 0.901. The composite Z-score in [2] is -0.132 (inactive). In addition, the values for the z-score in [17] and in assay [20] were -0.287 and 1.62 (inactive), respectively.
Regarding `[N-]=[N+]=Nc1ccccc1[C@H]1OC(c2ccc(OCCCO)cc2)=N[C@@]1(CCS(=O)(=O)c1ccccc1)C(=O)NCC(O)CO` (stereo not given in full), the composite z-score in assay [1] was 0.876; in assay [3], 0.102; in assay [4], -0.0984; in assay [5] it was 0.718; in [6], 3.02; in assay [7], 0.261. Further, the composite z-score in assay [8] is 1.33; in assay [9] it was -0.907; in assay [10] it was 0.833; in [11], 1.52; in [12], 0.94; in [13], 0.605. Also, the composite z-score in assay [14] is 1.07; in assay [15] it was 1.27; in [16], 0.057; in [18] it was -0.0179; in assay [19] it was 0.914. In addition, the composite Z-score in assay [2] is -0.0683 (inactive). The figures for the z-score in assay [17] and in assay [20] were 0.233 and -9.88 (active), respectively.
Turning to `CCOC(=O)C[C@H]1[C@H](OC(=O)c2ccc(C(=O)c3ccccc3)cc2)[C@@H](NC(=O)c2ccccc2)c2cc(OCCCO)ccc2N1C(=O)Cc1ccc(OC)cc1`, the composite z-score in assay [1] was 0.346; in [3], 0.0242; in assay [4], -0.0624; in assay [5], 0.0172; in assay [6], 0.445; in [7], -0.171. Besides, the composite z-score in assay [8] is 0.226; in [9] it was 0.0542; in assay [10], 0.163; in [11] it was -0.239; in assay [12], -0.158; in assay [13], 0.0147. For the same molecule, the composite z-score was 0.204 in assay [14]; 0.0257 in assay [15]; -0.358 in assay [16]; 0.545 in assay [18]; -0.0653 in assay [19]. In addition, the composite Z-score in assay [2] was 0.713 (inactive). Also, the z-score in assay [17] is 2.33; in assay [20] it was -0.863 (inactive).
